Screening results deposited in PubChem by several laboratories.
Sampled rows, rich in hits. Any-hit rate of the full collection: about 28%.
CYP2C19 act: cytochrome P450 2C19 (human) activation; P33261; recombinant CYP2C19, luciferin-H EGE luminescence; active compounds read high; 0 = fully inhibited enzyme, 1 = untreated enzyme; activation factor at 5 µM; 96,000 tested, under 10 active;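 active = activation factor of at least 2 at 5 µM in the primary screen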
CYP2C19 inh: inhibitors of human CYP2C19 | P33261 | inhibition, % at 5 µM | AID 778 | hit rate 21% among 96,000 | CYP2C19 Supersomes, luciferin-H EGE luminescence, 30 min;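 active = CYP2C19 inhibition above a set limit at 5 µM in the primary screen, cut at about 50% in these data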
PLK1 inh: blocks human PLK1 kinase activity. AID 619. hit rate 0.53% among 97,000. inhibition, % at 10 µM. recombinant PLK1 kinase, TR-FRET peptide phosphorylation;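 active = inhibition of 50% or more in the single-concentration screen; inactive = inhibition below 50%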
Target sequence (P53350 whole entry, looked up): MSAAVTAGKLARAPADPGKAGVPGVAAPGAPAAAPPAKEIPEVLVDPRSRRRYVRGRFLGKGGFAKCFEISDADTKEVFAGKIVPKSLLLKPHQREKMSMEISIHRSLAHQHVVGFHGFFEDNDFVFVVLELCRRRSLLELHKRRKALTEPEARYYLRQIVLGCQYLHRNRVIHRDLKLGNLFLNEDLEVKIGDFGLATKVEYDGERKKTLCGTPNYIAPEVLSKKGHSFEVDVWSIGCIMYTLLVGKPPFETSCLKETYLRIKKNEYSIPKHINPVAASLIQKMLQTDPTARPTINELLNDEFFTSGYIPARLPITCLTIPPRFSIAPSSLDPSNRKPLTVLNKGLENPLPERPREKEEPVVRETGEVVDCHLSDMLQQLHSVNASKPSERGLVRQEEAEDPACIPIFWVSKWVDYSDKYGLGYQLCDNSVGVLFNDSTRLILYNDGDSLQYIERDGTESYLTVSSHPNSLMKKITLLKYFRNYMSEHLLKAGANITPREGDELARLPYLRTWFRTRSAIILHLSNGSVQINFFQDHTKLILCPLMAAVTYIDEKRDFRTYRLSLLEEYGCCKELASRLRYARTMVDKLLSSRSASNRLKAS
CYP2C9 inhib: blocks human cytochrome P450 2C9. CYP2C9 Supersomes, luciferin-H conversion, luminescence. inhibition, % at 5 µM. hit rate 20% among 96,000. AID 777;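 active = blocking of liver enzyme CYP2C9 beyond about 50% at 5 µM, limit read from the data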
Plk1 PBD FP: blocks phosphopeptide binding to human Plk1 polo box domain; AID 693; inhibition, %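 (tested at about 20 µM)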; hit rate 0.13% among 97,000; Plk1 PBD phosphopeptide binding, fluorescence polarization; in the data active = inhibition above about 34%, passing the limit was not always enough
CYP2C9 act: activators of human CYP2C9; P11712; recombinant CYP2C9, luciferin-H conversion, luminescence; active compounds read high; factor 1 = untreated enzyme, 0 = blocked; activation factor at 5 µM; hit rate 1.4% among 96,000; AID 1024;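 active = activation factor of 2 or more for CYP2C9 at a 5 µM dose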
A number is an active result; - = inactive; . = no result given.

SMILES	CYP2C19 act	CYP2C19 inh	PLK1 inh	CYP2C9 inhib	Plk1 PBD FP	CYP2C9 act
CC1CCN(S(=O)(=O)c2ccc(C(=O)OCc3ccc4c(c3)OCO4)cc2)CC1	-	-	-	-	-	-
Cc1ccc(CN2CCNC(=O)C2CC(=O)O)cc1 (configuration not stated)	-	-	61	-	-	-
O=C1C2CCCN2C(c2ccccc2F)N1c1ccc(F)cc1 (configuration not stated)	-	-	-	-	-	-
CCOC(=O)C1=C(C)NC(C)=C(C(=O)OCC)C1C(=O)OCC(=O)c1ccc2c(c1)OCCO2	-	68	-	85	-	-
CC(C)(C)NC(=O)c1cccc(NC(=O)CSc2ccccc2)c1	-	-	-	-	-	-
O=C(COc1ccc(/C=N/NS(=O)(=O)c2ccccc2)cc1)Nc1ccc(F)cc1	-	-	-	65	-	-
O=C(OCCN1CCCCC1)c1ccc(O)cc1	-	-	-	-	-	-
CN(Cc1ccccc1)S(=O)(=O)c1ccc(Cl)nc1	-	70	-	-	-	-
CCOc1nc(NCc2ccco2)nc(Nc2ccc(OC)cc2)n1	-	-	-	-	-	-
CC(=O)c1cc2c(cc1NS(=O)(=O)c1ccc3c(c1)OCCO3)OCO2	-	99	-	-	-	-
COc1ccccc1N1CCN(C(=O)Nc2cccc(C)c2)CC1	-	-	-	-	-	-
NC(=O)CSc1nc(-c2ccccc2)c(-c2ccccc2)o1	.	.	-	.	-	.
CCN(CCCNC(=O)CCc1nc(-c2ccc(C)cc2)no1)c1cccc(C)c1	-	-	-	52.3	-	-
O=C(CCCOc1ccccc1)Nc1ccc2c(c1)OCCO2	-	81.1	-	55.4	-	-
CCN(CCO)c1ncnc2c1sc1nc(CC(C)C)c3c(c12)CC(C)(C)OC3	-	-	-	69	-	-
Cc1ccc(C(=O)N/C(=C\c2ccco2)C(=O)NCCCn2ccnc2)cc1C	-	79	-	71	-	-
COc1ccccc1C(=O)OCC(=O)Nc1ccc(OC(F)F)cc1	-	53	-	-	-	-
C=CCn1c(SCC(=O)NCc2ccco2)nc2sc3c(c2c1=O)CCCCC3	.	.	-	.	-	.
Cc1ccn2cc(CNC(=O)c3ccc(Br)o3)nc2c1	-	-	-	-	-	-
CC(C)c1nc(SCC(=O)Nc2ccc(N3CCOCC3)cc2)c2ccccc2n1	.	.	-	.	-	.
COc1ccc(S(=O)(=O)NC(C)C(=O)Nc2cccc(C(C)=O)c2)cc1 (configuration not stated)	-	-	-	64	-	-
CCN(CC)CCCn1c(C)cc2c(c1=O)C(c1cc(OC)c(OC)cc1OC)C(C#N)=C(N)O2 (configuration not stated)	-	-	-	-	-	-
N#Cc1c(N)n(CCNC(=O)c2cccs2)c2nc3ccccc3nc12	-	87	.	-	.	-
O=C1CC(c2ccc(F)cc2)Cc2nc(N3CCOCC3)ncc21 (configuration not stated)	-	77	-	-	-	-
COc1ccc(N2CCN(/C(=N\S(=O)(=O)c3ccccc3)Nc3nc(C)cc(C)n3)CC2)cc1	-	-	-	67	-	-
SMILES	CYP2C19 act	CYP2C19 inh	PLK1 inh	CYP2C9 inhib	Plk1 PBD FP	CYP2C9 act
O=c1c(-c2nnc(SCc3ccc(Cl)cc3)o2)cccn1Cc1ccccc1	-	90.7	-	-	-	-
COc1ccc(CN(C(=O)c2oc3ccccc3c2C)C2CCS(=O)(=O)C2)cc1OC (configuration not stated)	-	75.2	-	95.6	-	-
CC(O)c1nc2ccccc2n1CCOc1ccccc1 (configuration not stated)	.	.	-	.	-	.
O=C(OC(C(=O)NC1CCCCC1)c1ccccc1)c1ccco1 (configuration not stated)	.	.	-	.	-	.
Cc1ccc(C)c(OCC(=O)Nc2ccc3c(c2)OCO3)c1	-	-	.	-	.	-
O=C(COc1ccc(S(=O)(=O)NCc2ccccc2)cc1Cl)NCC1CCCO1 (configuration not stated)	-	-	-	78	-	-
O=C(NCCCn1ccnc1)c1cccnc1	.	.	-	.	-	.
O=C(c1ccc(S(=O)(=O)N2CCCCC2)cc1)N1CCN(c2ccccc2)CC1	-	-	-	-	-	-
COc1ccccc1OCc1ccc(C(=O)NN)cc1	-	62	-	-	-	-
O=C(c1cc(-c2ccco2)on1)N1CCc2ccccc2C1	-	-	-	-	-	-
C/C(N)=C(/C#N)C(=O)COC(=O)CSc1ccccc1	-	-	-	-	-	-
COc1c(C)cc(S(=O)(=O)N2CCCC2)c(C)c1C	-	96	-	-	-	-
O=C(CCSc1nc(-c2ccco2)cc(C(F)(F)F)n1)NCc1cccs1	.	.	-	.	-	.
CC(=O)c1ccc(OCC(O)CN2CCOCC2)cc1 (configuration not stated)	-	-	65	-	-	-
O=C(CN(C(=O)CNS(=O)(=O)c1ccccc1)c1ccc2c(c1)OCCO2)NCc1ccco1	-	-	-	-	-	-
CC(Sc1nc(N2CCCCC2)c2c(c1C#N)CCCC2)C(=O)O (configuration not stated)	-	-	-	90	-	-
O=C(Nc1c(C(=O)Nc2cccc(F)c2)oc2ccccc12)c1ccc2c(c1)OCO2	-	-	-	-	-	-
CC(C)CNS(=O)(=O)c1ccc(CCC(=O)N2CCN(Cc3ccc4c(c3)OCO4)CC2)cc1	.	.	-	.	-	.
COc1ccc2[nH]cc(C(=O)CN(C)CCc3ccc(OC)c(OC)c3)c2c1	-	85	-	91	-	-
O=C(c1ccccc1NS(=O)(=O)c1cccc([N+](=O)[O-])c1)N1CCOCC1	-	-	-	-	-	-
O=C(c1ccc2nc3ccccc3c(=O)n2c1)N1CCN(Cc2ccc3c(c2)OCO3)CC1	-	-	-	53	-	-
COc1ccc(-c2oc(NC(=O)c3ccc(C)cc3)c(C#N)c2-c2ccc(OC)cc2)cc1	-	69	-	94	-	-
O=C(C1CC(c2cccc(Br)c2)=NO1)N1CCc2ccccc2C1 (configuration not stated)	-	-	-	-	-	-
C=CCOc1ccc(CNc2nccs2)cc1OC	.	.	-	.	-	.
CCCC1=C(C(=O)OCC)C(c2ccc(F)cc2)n2ncnc2N1 (configuration not stated)	-	55	-	76	-	-
SMILES	CYP2C19 act	CYP2C19 inh	PLK1 inh	CYP2C9 inhib	Plk1 PBD FP	CYP2C9 act
CN(C)/C=C(/C(=O)c1ccc(Cl)cc1Cl)S(=O)(=O)c1ccc(Cl)cc1	-	80	-	95	-	-
CC1CCCN(C2=NC(=O)/C(=C/c3cn(-c4ccccc4)nc3-c3cccc(S(=O)(=O)N(C)C)c3)S2)C1 (configuration not stated)	-	-	-	65	-	-
O=C(C(Cc1ccccc1)n1cccc1)N1CCN(c2ccccc2)CC1 (configuration not stated)	-	95	-	-	-	-
COc1ccc(C(=S)N2CCCC2)cc1OC	-	-	-	-	-	-
COc1ccccc1NC(=O)c1[nH]c(C)c(C(C)=O)c1C	-	-	-	79	-	-
Cc1cc(NC(=O)Cn2nnc3sc4c(c3c2=O)CCC(C(C)(C)C)C4)no1 (configuration not stated)	-	-	-	56.6	-	-
Cc1cnc(NC(=O)COc2ccccc2Cl)s1	-	-	-	-	-	-
Cc1ccc(-n2nnnc2SCC(=O)N2CCc3ccccc3C2)c(C)c1	-	-	.	-	.	2
